This is a sample that favours compounds with a hit; in the whole collection about 19% have one here.
HT1080 IDH1KD tx: qHTS for induction of synthetic lethality in tumor cells producing 2HG: qHTS for the HT-1080-IDH1KD cell line; HT-1080 IDH1 knockdown viability, ATP luminescence, 48 h; Potency, µM (top dose mostly 46.1 µM), hits mostly cytotoxic; actives 2% (n = 360,000)
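In this qHTS, HT-1080 cells depleted of IDH1 are exposed for 48 h at 37 °C to compound titrations. Toxicity is scored from CellTiter-Glo luminescence, with DMSO as full viability and medium alone as none.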
uPA generation: qHTS for Inhibitors of Cell Surface uPA Generation | cell surface uPA generation assay, qHTS | Potency, µM (doses to about 38.3 µM), hits mostly inhibitors | actives 0.31% (n = 330,000) | AID 540303, 2011; active means well fitted inhibition curve with a large enough effect; inconclusive means small, poorly fitted or top-dose-only effect; inactive means no such curve, though single readings can be large or run the other way; tested in mouse RAW 264.7 cells; further: nearly all actives have a fitted effect of over 55% in size
TDP1 cell noCPT: qHTS for Inhibitors of human tyrosyl-DNA phosphodiesterase 1 (TDP1): qHTS in cells in absence of CPT; DT40 Tdp1-/- hTDP1 cells, no CPT, ATP luminescence, 48 h; Potency, µM (top dose mostly 46.2 µM), most hits filed as inhibitors; actives 15% (n = 420,000); AID 686978, 2013; further: nearly all actives have a fitted effect of over 55% in size
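Readout: luminescence from CellTiter-Glo after 30 min in the dark at RT. Cells: DT40 Tdp1-/- with stable hTDP1, 400/well. Exposure: compounds alone, ≥48 hr, 37 °C.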
HT1080NT lethal: qHTS for induction of synthetic lethality in tumor cells producing 2HG: qHTS for the HT-1080-NT fibrosarcoma cell line | HT-1080-NT fibrosarcoma viability, CellTiter-Glo ATP luminescence, 48 h | Potency, µM (titrated, usually from 46.1 µM), most hits filed as cytotoxic | actives 1.6% (n = 360,000) | AID 686970, 2013;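 further: NT is the 2HG producing partner of a matched IDH1 knockdown line; nearly all actives have a fitted effect of over 55% in size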
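Compounds were tested in concentration-response format on HT-1080-NT cells for 48 hours at 37 degrees C. Cell viability came from CellTiter-Glo luminescence; curves were classified by r2, response magnitude and activity.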
IL1B secr inh: qHTS for Inhibitors of Inflammasome Signaling: IL-1-beta AlphaLISA Primary Screen; AID 743279, 2014; activity change, % at 57.5 µM; THP-1 LPS/ATP IL-1B secretion, AlphaLISA, 16 h; stronger effect = lower value; actives 4.7% (n = 360,000); in the data active means activity change below about -50%; inconclusive means mostly about -30% to -49%
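Secreted IL-1B measured by AlphaLISA bead assay after 16 h compound exposure of THP-1 cells; compounds (final up to 57.5 uM) added 1 h before LPS (250 ng/mL) and ATP (1.25 mM) stimulation; lower signal means less secretion.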
DT40 TDP1 CPT: qHTS for Inhibitors of human tyrosyl-DNA phosphodiesterase 1 (TDP1): qHTS in cells in presence of CPT. actives 12% (n = 420,000). chicken DT40 Tdp1-/-;hTDP1 cells + 20 nM CPT, ATP luminescence, 48 h. Potency, µM (series often up to 46.2 µM), actives largely listed as inhibitors; further: nearly all actives have a fitted effect of over 55% in size
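Cell growth measured by CellTiter-Glo luminescence after a minimum 48 h, 37 C compound exposure with 20 nM CPT in Tdp1-knockout DT40 cells stably expressing hTDP1, seeded 400/well; qHTS titration format.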
Hits are given with their value; – = inactive; ? = inconclusive; · = no result shown. Unless noted, the call rests on the fitted dose curve; in most records, active means well fitted curve in the direction sought with a large enough effect; inconclusive means small, poorly fitted or top-dose-only effect, or another doubt; inactive means no such curve, though single readings can be large; an effect the other way counts as inactive or inconclusive.

SMILES	HT1080 IDH1KD tx	uPA generation	TDP1 cell noCPT	HT1080NT lethal	IL1B secr inh	DT40 TDP1 CPT
CCN(CCNC(=O)C1CCCN(c2ncnc3c2nc2n3CCCCC2)C1)Cc1ccccc1 (stereo not drawn)	–	–	25.9µM	–	–	?
Cc1cc(/C=C(\C#N)C(=O)NCc2ccccc2)c(C)[nH]1	–	·	?	–	–	?
CC1CCN(c2ccc([N+](=O)[O-])cc2C(=O)N2CCOCC2)CC1	–	–	–	–	–	?
N#Cc1cccc(NC(=O)c2cc(C3CCCCN3C(=O)c3cccs3)on2)c1 (stereo not drawn)	–	·	?	–	–	?
CCOc1ccc(N(CC(=O)NCCc2ccc(C)cc2)S(=O)(=O)c2c(C)noc2C)cc1	–	–	?	–	?	23.1µM
CCOC(=O)C1=C(C)NC(C)=C(C(=O)OC)[C@H]1c1cccc([N+](=O)[O-])c1	·	·	23.7µM	·	·	26.6µM
CCOc1[nH]n(-c2ccccc2)c(=O)c1C=Nc1ccc(C)cc1	–	–	–	–	–	?
CCOc1ccc(-c2nnn(CC(=O)c3ccc4c(c3)OCCO4)n2)cc1OCC	?	–	18.4µM	–	–	?
O=[N+]([O-])c1ccc(N2CCOCC2)cc1NC(c1ccccc1)c1ccccc1	–	–	?	–	–	16.4µM
COc1ccccc1CNC(=O)C1CCCN(S(=O)(=O)c2cnc[nH]2)C1 (stereo not drawn)	–	–	–	–	–	–
COc1ccc(C2Nc3ccccc3C(=O)N2Cc2ccccc2)cc1COc1ccccc1F (stereo not drawn)	·	·	14µM	·	·	?
CC1CCN(C(=O)c2[nH]cnc2C(=O)N[C@@H](C)c2ccccc2)CC1	–	–	–	–	–	–
COc1ccc(S(=O)(=O)N2CCOCC2)cc1NC(=O)c1ccc2c(c1)OCO2	–	–	–	–	–	–
COc1ccccc1-n1c(C)cc(/C=C2\C(=N)N3N=C(CC(=O)N4CCOCC4)SC3=NC2=O)c1C	–	–	?	–	–	18µM
O=C(CCC(=O)N1CCSc2ccccc21)NC1CCCCC1	–	–	–	–	–	?
COc1ccc(C(=O)N/C(=C/c2cccnc2)C(=O)N2CCN(C)CC2)cc1OC	–	–	–	–	–	–
CCCSc1nc2sc3c(c2c(=O)n1Cc1ccccc1)CC(C)(CC)OC3 (stereo not drawn)	·	·	11.6µM	·	·	18.4µM
CCS(=O)(=O)c1ccc(C(=O)Nc2cccc(Cl)c2)c(Cl)c1Cl	–	–	21µM	–	?	?
Cc1[nH][nH]c(=O)c1C(c1c(C)[nH][nH]c1=O)c1cn(Cc2ccc(F)cc2)c2ccccc12	?	–	5.2µM	–	-101	6.5µM
Cc1ccc(-c2cc(NC(=O)CSc3n[nH]c(N)n3)n(-c3ccccc3)n2)cc1	–	–	?	–	–	–
CCn1c(SCC(=O)c2ccccc2)nnc1-c1ccoc1C	–	–	–	–	–	–
COc1ccc(-c2c(C)sc(NC(=O)c3ccnn3C)c2C#N)cc1	21µM	–	?	13µM	–	–
COc1cc(C)ccc1OCc1cc(C(=O)N2CCC(c3ccc(F)cc3)C2)no1 (stereo not drawn)	–	–	2.3µM	–	–	?
CCCCOC(=O)c1ccc(N/C(=N\S(=O)(=O)c2ccccc2)c2ccccc2)cc1	?	–	?	?	-54	–
CC(C)(C)C(=O)c1c(N)[nH]c(C(=O)c2ccccc2)c1-c1c(F)cccc1F	–	·	20.6µM	–	–	?
O=C(c1cc(-c2ccc(Br)cc2)n[nH]1)N1CCN(S(=O)(=O)c2ccc(Br)s2)CC1	·	·	23µM	·	·	21µM
COc1cc(NC(=O)CSc2ncnc3scc(-c4ccccc4)c23)c(C(=O)O)cc1OC	–	?	–	–	–	–
CCO[C@H]1OC(C(=O)NCc2nc3ccccc3[nH]2)=C[C@@H](c2csc3ccccc23)[C@@H]1CCCO	?	–	16µM	?	–	?

Compound activity deposited in PubChem BioAssay by National Center for Advancing Translational Sciences (NCATS).
